# PubChem BioAssay
# Unmarked numbers belong to inactive results. Entries that show only a call come without a potency. For part of these data: Potency and affinity values are given separately. The source made the active and inactive calls. Unless noted, no rule for the calls is given here.
# Experiments:
# [1] = antimalarial activity against Dd2 strain (AID 2302;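 active = growth inhibition above 50% at the single 2 µM test dose, taken to imply half-maximal potency below 2 µM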); details: P. falciparum Dd2 in RBCs, LDH growth readout, 72 h; at 2 µM; stronger effect = higher value
# [2] = HepG2 cytotoxicity, primary screen, cytotoxicity control for P. falciparum antimalarial project, cell-based, ATP luminescence (AID 2303;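 active = inhibition above 50%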); details: HepG2 viability, 24-48 h, at 10 µM, stronger effect = higher value
# [3] = target: L-lactate dehydrogenase (Plasmodium falciparum (isolate CDC / Honduras)) (UniProt Q27743); assay: PfLDH activity inhibition – cell lysate, 3D7 strain, counter-screen for P. falciparum growth inhibition project (AID 2304); details: P. falciparum 3D7 crude extract, LDH APAD/NBT absorbance; at 2 µM; stronger effect = higher value
# [4] = inhibition of 3D7 malaria parasite growth – strain 3D7 (AID 2306); details: P. falciparum 3D7 erythrocytic growth, LDH absorbance, 72 h; at 2 µM; stronger effect = higher value
# [5] = target: Calcium-dependent protein kinase 1 (Plasmodium falciparum (isolate 3D7)) (UniProt P62344); assay: PfCDPK1 kinase inhibitors, biochemical, TCAMS library (AID 1159585; cut-off not given, nearly all actives have IC50 up to about 0.98 µM;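 also: inhibitors leave more ATP so luminescence rises with inhibition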); details: recombinant PfCDPK1, Kinase-Glo ATP depletion luminescence
# [6] = target: Plasmodium falciparum protein kinase 6 (PK6, PF3D7_1337100) (UniProt Q8IDW1); assay: PfPK6 kinase inhibitors, biochemical, TCAMS library (AID 1159586); details: recombinant PfPK6, Kinase-Glo ATP depletion luminescence
# [7] = target: Protein kinase 7 (PK7), Plasmodium falciparum 3D7 (PF3D7_0213400) (UniProt Q7YTF7); assay: inhibition of Plasmodium PK7 catalytic activity – biochemical, TCAMS antimalarial set, Kinase-Glo luminescence (AID 1159587); details: recombinant PfPK7, Kinase-Glo ATP depletion luminescence
# [8] = target: Calcium-dependent protein kinase 4 (Plasmodium falciparum (isolate 3D7)) (UniProt Q8IBS5); assay: PfCDPK4 kinase inhibitors, biochemical, TCAMS library (AID 1159588; cut-off not given, nearly all actives have IC50 up to about 0.91 µM); details: recombinant PfCDPK4, Kinase-Glo ATP depletion luminescence
# Chain of Calcium-dependent protein kinase 4 (Plasmodium falciparum (isolate 3D7)) (Q8IBS5 whole entry, looked up): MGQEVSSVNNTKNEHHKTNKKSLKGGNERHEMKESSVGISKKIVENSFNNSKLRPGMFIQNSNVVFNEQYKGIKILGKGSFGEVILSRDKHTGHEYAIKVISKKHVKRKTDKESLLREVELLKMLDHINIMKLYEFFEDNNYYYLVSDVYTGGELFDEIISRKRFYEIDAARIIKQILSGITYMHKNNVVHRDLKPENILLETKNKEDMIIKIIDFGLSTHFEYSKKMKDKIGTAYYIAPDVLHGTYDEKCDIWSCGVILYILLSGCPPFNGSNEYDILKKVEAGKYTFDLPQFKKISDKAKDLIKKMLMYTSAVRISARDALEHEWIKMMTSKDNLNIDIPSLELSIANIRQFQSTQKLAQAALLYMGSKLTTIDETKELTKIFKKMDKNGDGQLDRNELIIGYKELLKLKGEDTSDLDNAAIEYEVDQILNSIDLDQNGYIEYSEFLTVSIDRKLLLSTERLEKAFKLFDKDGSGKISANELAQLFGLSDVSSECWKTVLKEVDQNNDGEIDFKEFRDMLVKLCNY
# Chain of Calcium-dependent protein kinase 1 (Plasmodium falciparum (isolate 3D7)) (P62344 whole entry, looked up): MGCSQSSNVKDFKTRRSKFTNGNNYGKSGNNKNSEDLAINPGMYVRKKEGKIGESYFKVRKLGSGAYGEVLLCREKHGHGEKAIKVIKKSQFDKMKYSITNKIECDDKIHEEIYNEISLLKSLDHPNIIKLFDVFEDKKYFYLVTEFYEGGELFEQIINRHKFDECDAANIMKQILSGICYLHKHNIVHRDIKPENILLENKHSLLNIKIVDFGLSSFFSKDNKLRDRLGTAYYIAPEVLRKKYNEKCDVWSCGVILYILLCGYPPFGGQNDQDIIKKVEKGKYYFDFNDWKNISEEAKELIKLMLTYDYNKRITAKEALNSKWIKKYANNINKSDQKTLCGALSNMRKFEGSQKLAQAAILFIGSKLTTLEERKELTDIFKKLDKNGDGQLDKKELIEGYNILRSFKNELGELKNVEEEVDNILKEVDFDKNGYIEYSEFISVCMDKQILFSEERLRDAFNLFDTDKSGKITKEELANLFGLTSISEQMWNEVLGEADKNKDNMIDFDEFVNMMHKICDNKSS
# Chain of Protein kinase 7 (PK7), Plasmodium falciparum 3D7 (PF3D7_0213400) (Q7YTF7 1-343): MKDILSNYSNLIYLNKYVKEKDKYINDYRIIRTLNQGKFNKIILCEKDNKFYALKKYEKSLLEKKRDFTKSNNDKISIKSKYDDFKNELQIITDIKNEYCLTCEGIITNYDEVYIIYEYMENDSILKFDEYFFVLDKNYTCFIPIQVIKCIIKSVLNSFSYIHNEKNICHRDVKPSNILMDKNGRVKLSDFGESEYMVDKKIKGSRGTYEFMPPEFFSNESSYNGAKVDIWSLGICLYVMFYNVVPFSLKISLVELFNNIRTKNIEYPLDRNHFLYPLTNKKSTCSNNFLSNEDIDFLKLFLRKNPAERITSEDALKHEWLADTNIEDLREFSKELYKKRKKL
# Chain of L-lactate dehydrogenase (Plasmodium falciparum (isolate CDC / Honduras)) (Q27743 whole entry, looked up): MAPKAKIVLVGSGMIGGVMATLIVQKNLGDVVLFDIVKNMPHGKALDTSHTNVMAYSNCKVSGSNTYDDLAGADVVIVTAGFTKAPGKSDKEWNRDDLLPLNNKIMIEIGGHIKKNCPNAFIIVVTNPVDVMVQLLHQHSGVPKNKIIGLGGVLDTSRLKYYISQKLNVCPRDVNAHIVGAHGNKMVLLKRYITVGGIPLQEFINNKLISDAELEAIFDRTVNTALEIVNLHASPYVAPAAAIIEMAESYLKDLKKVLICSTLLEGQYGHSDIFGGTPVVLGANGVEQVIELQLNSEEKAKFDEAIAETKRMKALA
# Chain of Plasmodium falciparum protein kinase 6 (PK6, PF3D7_1337100) (Q8IDW1 1-305): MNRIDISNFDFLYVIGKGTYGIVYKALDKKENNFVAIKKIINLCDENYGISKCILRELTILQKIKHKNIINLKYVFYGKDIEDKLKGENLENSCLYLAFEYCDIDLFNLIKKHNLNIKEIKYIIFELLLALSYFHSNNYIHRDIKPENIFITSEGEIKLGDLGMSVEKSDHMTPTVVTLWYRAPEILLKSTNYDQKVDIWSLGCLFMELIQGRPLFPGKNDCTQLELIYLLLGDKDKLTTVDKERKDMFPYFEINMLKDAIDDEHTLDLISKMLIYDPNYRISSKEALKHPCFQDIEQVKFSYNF
Compound,growth inhibition [1],inhibition [2],inhibition [3] [%],growth inhibition [4],outcome [5],outcome [6],outcome [7],outcome [8]
O=C(/C=C/c1ccc(Cl)c(Cl)c1)NCCCCCN1CCC(NS(=O)(=O)c2cc(Cl)cc(Cl)c2)CC1,5%,7%,3,83% (active),inactive,inactive,inactive,inactive
COc1ccc2c(NN=Cc3ccncc3)ccnc2c1,6%,-12%,-3,95% (active),inactive,inactive,inactive,inactive
Cc1cc(N2CCNCC2)c2cc(NC(=O)Nc3ccc(Cl)c(Cl)c3)ccc2n1,86% (active),23%,-2,100% (active),inactive,inactive,inactive,inactive
COc1ccc2ccccc2c1CCCCN1CCN(CC(c2ccc(F)cc2)N2CCN(C3CCCC3)CC2)CC1 (configuration not stated),51% (active),88% (active),6,88% (active),inactive,inactive,inactive,inactive
CC(C)c1ccc(NC(=O)c2cccc(CN3CCCN(CC4CCCCC4)CC3)c2)cc1,59% (active),62% (active),2,85% (active),inactive,inactive,inactive,inactive
CCC(C)CN1CCN(c2ccc(NC(=O)c3cccs3)cc2)C(C)C1 (configuration not stated),95% (active),-4%,-2,95% (active),inactive,inactive,inactive,inactive
Cc1ccc(NC(=O)Nc2ccc(Cl)cc2)cc1-c1ccc(C(=O)Nc2ccncc2)cc1,63% (active),54% (active),-1,99% (active),inactive,inactive,inactive,inactive
Cc1cccc(Cl)c1S(=O)(=O)Nc1cccc(CCN2CCC(N3CCCCC3)CC2)c1,18%,34%,2,91% (active),inactive,inactive,inactive,inactive
COc1ccc(C2CCN(CCCCNC(=O)c3ccc(NC(=O)c4ccc(Cl)cc4)cc3)CC2)c(OC)c1,95% (active),32%,0,101% (active),inactive,inactive,inactive,inactive
Cc1nnsc1C(=O)Nc1ccc(-c2cccc(-c3nc4ccc(F)cc4[nH]3)c2)cc1,27%,44%,2,96% (active),inactive,inactive,inactive,inactive
Cc1cc(NC(=O)c2cccs2)ccc1OC1CCN(Cc2ccc(C#N)cc2)CC1,92% (active),34%,4,94% (active),inactive,inactive,inactive,inactive
CCc1[nH]nc(C(=O)Nc2cccc(N3CCCC3)c2)c1C,52% (active),15%,1,81% (active),inactive,inactive,inactive,inactive
Cn1nccc1C(=O)NCCNCc1ccc(-c2cccc(-c3nc4ccc(C(F)(F)F)cc4[nH]3)c2)cc1,99% (active),51% (active),-8,101% (active),inactive,inactive,inactive,inactive
Oc1ccc(CCNc2nc(NCCCOc3cccc(-c4ccccc4)c3)nc(N3CCNCC3)n2)cc1,14%,40%,-2,89% (active),inactive,inactive,inactive,inactive
Cc1cccc2c(CON3C(N)=NC(N)=NC3(C)C)cccc12,94% (active),64% (active),-1,94% (active),inactive,inactive,inactive,inactive
O=C(Nc1ccccc1)N(Cc1ccccc1-c1cccc(CNC2CCCC2)c1)C1CCN(Cc2ccccc2)CC1,84% (active),36%,3,100% (active),inactive,inactive,inactive,inactive
CN1CCCN(Cc2cccc(-c3ccc(CNC(=O)c4cccc(Cl)c4)c(F)c3)c2)CC1,38%,56% (active),-2,96% (active),inactive,inactive,inactive,inactive
N=c1n(Cc2ccccc2)c2ccccc2n1CC(O)c1ccc(Cl)c(Cl)c1 (configuration not stated),98% (active),40%,4,95% (active),inactive,inactive,inactive,inactive
COc1ccc(-c2csc3nc(C)nc(Cl)c23)cc1OC,95% (active),-10%,-6,97% (active),inactive,inactive,inactive,inactive
Cc1nc(N=C(N)N)nc2cc3c(cc12)CCC3,58% (active),17%,5,90% (active),inactive,inactive,inactive,inactive

Compound,growth inhibition [1],inhibition [2],inhibition [3] [%],growth inhibition [4],outcome [5],outcome [6],outcome [7],outcome [8]
N#Cc1ccc(NC(=O)N2CCCN(CCCCCNC(=O)/C=C/c3ccc(Cl)c(Cl)c3)CC2)cc1,4%,32%,0,100% (active),inactive,inactive,inactive,inactive
CCCCCCCCCCN1C(=O)C2C(CCCCNC(C)=O)NC3(C(=O)N(Cc4ccc(C(C)(C)C)cc4)c4ccccc43)C2C1=O (configuration not stated),65% (active),3%,-3,86% (active),inactive,inactive,inactive,inactive
COc1ccc(CNc2ncnc3c2[nH]c2ccc(F)cc23)cc1,71% (active),38%,-3,93% (active),inactive,inactive,inactive,inactive
CCC(C)CN1CCN(c2cc(NC(=O)c3cccs3)ccn2)C(C)C1 (configuration not stated),72% (active),5%,0,88% (active),inactive,inactive,inactive,inactive
Fc1ccc(CN2CCN(c3ncnc4cc(-c5ccccc5)sc34)CC2)cc1,82% (active),7%,4,82% (active),inactive,inactive,inactive,inactive
CC(C)N1CCC(N(Cc2ccc(-c3ccc(C(F)(F)F)cc3)cc2)C(=O)Cn2c(SCc3cccc(F)c3F)cc(=O)c3ccccc32)CC1,77% (active),52% (active),1,100% (active),inactive,inactive,inactive,inactive
CN1CCN(CC(=O)Nc2ccc(-c3ccc(-c4nc5ccccc5[nH]4)cc3)cc2)CC1,80% (active),18%,-1,98% (active),inactive,inactive,inactive,inactive
CCC(=O)Nc1ccc(Nc2nc(C)cc(N3CCCC3)n2)cc1,2%,34%,-2,91% (active),inactive,inactive,inactive,inactive
COc1ccc(-c2ccc(NC(=O)c3cccc(Cl)c3)cc2)cc1CN(C)CCN(C)C,35%,22%,-3,100% (active),inactive,inactive,inactive,inactive
Cc1cc(NCCc2ccccc2)nc(/N=C(\N)Nc2cccc([N+](=O)[O-])c2)n1,101% (active),21%,-2,102% (active),inactive,inactive,inactive,inactive
COc1ccc(CC2(c3ccc(F)cc3)N=C(N)N(CCCc3ccc4c(c3)OCO4)C2=O)cc1 (configuration not stated),97% (active),60% (active),3,98% (active),inactive,inactive,inactive,inactive
O=C(Nc1ccccc1)NC1CCN(CCC2(c3ccc(Cl)c(Cl)c3)COCN(C(=O)c3ccccc3)C2)C1 (configuration not stated),81% (active),23%,3,92% (active),inactive,inactive,inactive,inactive
COc1ccc2nc3ccccc3c(NCCN3CCN(C)CC3)c2c1,10%,11%,1,81% (active),inactive,inactive,inactive,inactive
O=C(/C=C/c1ccc(Cl)c(Cl)c1)NC1CCN(CCNC(=O)c2cccc(Cl)c2)CC1,45%,22%,0,103% (active),inactive,inactive,inactive,inactive
COc1ccc2nccc(NCC3(O)CCC(NCc4cc5c(cn4)OCCO5)CC3)c2n1 (configuration not stated),23%,15%,-3,99% (active),inactive,inactive,inactive,inactive
Cc1ccc(C)c(NC(=O)Nc2ccc(Nc3nc(C)cc(N4CCOCC4)n3)cc2)c1,48%,88% (active),0,98% (active),inactive,inactive,inactive,inactive
COc1ccc(NC(=O)/C=C/c2ccccc2Cl)cc1OCCN1CCC(O)(c2ccc(Cl)c(C(F)(F)F)c2)CC1,9%,37%,-1,101% (active),inactive,inactive,inactive,inactive
COc1ccc(C(=O)O)cc1OCc1ccccc1,-3%,-3%,3,99% (active),inactive,inactive,inactive,inactive
CCCN(CCCCNC(=O)c1ccc(-c2cccnc2)cc1)C1CCc2c(O)cccc2C1 (configuration not stated),16%,-1%,0,87% (active),inactive,inactive,inactive,inactive
